Shown is part of a subset that was picked to be rich in hits.
12-LOX inh: ALOX12 (human) lipoxygenase inhibition; P18054; Potency, µM (doses to about 108 µM), for the others: top-dose activity change, negative = inhibition, actives largely listed as inhibitors; purified 12hLO, xylenol orange hydroperoxide absorbance; hit rate 1.1% among 580,000; also: potency is read from the fitted curve at half-maximal effect
Target sequence (P18054 whole entry, looked up): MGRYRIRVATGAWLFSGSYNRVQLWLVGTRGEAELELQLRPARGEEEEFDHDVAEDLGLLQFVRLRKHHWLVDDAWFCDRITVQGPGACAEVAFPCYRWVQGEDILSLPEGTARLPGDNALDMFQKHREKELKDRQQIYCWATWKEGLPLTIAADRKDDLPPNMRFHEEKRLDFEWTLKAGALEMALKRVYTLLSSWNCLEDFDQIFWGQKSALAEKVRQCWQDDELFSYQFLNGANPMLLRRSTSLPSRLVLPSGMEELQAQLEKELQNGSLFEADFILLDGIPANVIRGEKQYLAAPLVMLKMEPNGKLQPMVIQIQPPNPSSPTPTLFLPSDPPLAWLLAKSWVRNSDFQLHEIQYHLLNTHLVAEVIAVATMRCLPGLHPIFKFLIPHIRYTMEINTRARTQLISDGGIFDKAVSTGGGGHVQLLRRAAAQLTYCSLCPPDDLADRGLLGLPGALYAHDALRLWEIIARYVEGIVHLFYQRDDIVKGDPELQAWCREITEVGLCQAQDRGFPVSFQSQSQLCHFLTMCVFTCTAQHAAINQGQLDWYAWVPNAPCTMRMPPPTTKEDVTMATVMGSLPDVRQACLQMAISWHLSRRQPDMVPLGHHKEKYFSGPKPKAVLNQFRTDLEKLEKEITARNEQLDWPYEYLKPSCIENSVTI
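Purified human 12hLO at 150 nM in 25 mM Hepes, 0.01% Triton X-100, pH 7.0, preincubated 15 min at room temperature with compound. Reaction started with 40 uM arachidonic acid, 30 min at room temperature. Hydroperoxide measured by Fe-xylenol orange, 573/405 nm absorbance ratio.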
HT1080-NT tox: kills 2HG-producing HT-1080-NT fibrosarcoma cells; HT-1080-NT fibrosarcoma viability, CellTiter-Glo ATP luminescence, 48 h; Potency, µM (series often up to 46.1 µM), for inactives: at the top dose activity, negative = less viability, usual class: cytotoxic; hit rate 1.6% among 360,000; AID 686970;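 also: NT is the 2HG producing partner of a matched IDH1 knockdown line; potency is read from the fitted curve at half-maximal effect; 0% = DMSO-treated cells and -100% = media-only wells without cells; nearly all actives have a fitted effect of over 55% in size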
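Viability of the 2HG-overproducing fibrosarcoma line after 48 hours of compound exposure at 37 degrees C was determined by luminescence with CellTiter-Glo, and concentration-effect curves were then fitted and categorized.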
IL1B secr inh: inhibitors of inflammasome signaling (IL-1 beta secretion); AID 743279; activity change, % at 57.5 µM; THP-1 LPS/ATP IL-1B secretion, AlphaLISA, 16 h; active compounds read low; hit rate 4.7% among 360,000; in the data active = activity change below about -50%; inconclusive = mostly about -30% to -49%
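Secreted IL-1B measured by AlphaLISA bead assay after 16 h compound exposure of THP-1 cells; compounds (final up to 57.5 uM) added 1 h before LPS (250 ng/mL) and ATP (1.25 mM) stimulation; lower signal means less secretion.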
DT40 TDP1 no CPT: qHTS for Inhibitors of human tyrosyl-DNA phosphodiesterase 1 (TDP1): qHTS in cells in absence of CPT | hit rate 15% among 420,000 | Potency, µM (series often up to 46.2 µM), without a hit: at the top dose activity change, negative = growth inhibition, hits mostly inhibitors | DT40 Tdp1-/- hTDP1 cells, no CPT, ATP luminescence, 48 h; also: potency is read from the fitted curve at half-maximal effect; nearly all actives have a fitted effect of over 55% in size
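A cellular qHTS used chicken DT40 cells lacking endogenous Tdp1 but carrying stably transfected human TDP1. Compounds were applied without camptothecin, and cell growth kinetics were judged by ATP-dependent luminescence after ≥48 hr.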
TDP1 cell CPT: growth inhibition of DT40 Tdp1-/-;hTDP1 cells with camptothecin (screen for TDP1 inhibitors); Potency, µM (titrated, usually from 46.2 µM), inactives show at the top dose activity change, negative = growth inhibition, usual class: inhibitors; hit rate 12% among 420,000; chicken DT40 Tdp1-/-;hTDP1 cells + 20 nM CPT, ATP luminescence, 48 h; also: potency is read from the fitted curve at half-maximal effect; nearly all actives have a fitted effect of over 55% in size
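Chicken DT40 Tdp1-/- cells stably complemented with human TDP1 were seeded at 400 cells/well in medium containing 20 nM camptothecin, exposed to pin-transferred compounds, and grown at 37 °C for at least 48 hr. Viability was read as ATP luminescence.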
HT1080 IDH1KD tx: HT-1080 IDH1 knockdown cell toxicity (counter line). Potency, µM (titrated, usually from 46.1 µM), inactives show top-dose activity, negative = toxicity, actives largely listed as cytotoxic. HT-1080 IDH1 knockdown viability, ATP luminescence, 48 h. hit rate 2% among 360,000;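 also: potency is read from the fitted curve at half-maximal effect; 0% = DMSO wells and -100% = cell-free medium wells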
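IDH1KD HT-1080 cells, 750/well, RPMI + 5% FBS; compound pinned after 2 h settling; 48 h, 37 °C; CellTiter-Glo luminescence; % activity normalised to DMSO and no-cell wells; curves fitted, classed by r2 and efficacy.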
* = called active by the depositor; i = inactive; ? = inconclusive; nt = no result given; [ ] = dose if it differs, or a comment. Unless noted, calls follow the shape of the dose curve; as a rule, active = well fitted curve in the direction sought with a large enough effect; inconclusive = small, poorly fitted or top-dose-only effect, or another doubt; inactive = no such curve, though single readings can be large; an effect the other way counts as inactive or inconclusive. Unless noted, % is scaled to controls: 0 for no effect and ±100 for the full control effect.

SMILES | 12-LOX inh | HT1080-NT tox | IL1B secr inh | DT40 TDP1 no CPT | TDP1 cell CPT | HT1080 IDH1KD tx
COc1ccc(C(CCN2CCOCC2)c2c(OC)cc(OC)c3c(-c4ccccc4)cc(=O)oc23)cc1 (configuration not stated) | -19% | -20% | ? | 8.2µM* | 6.5µM* | ?
COc1cc(OC)cc(C(=O)N2CCN(c3cc(=O)n4nc(-c5ccccc5C)sc4n3)CC2)c1 | 6% | nt | nt | nt | nt | nt
Cc1cccc(NC(=O)c2cn(-c3ccccc3)nc2-c2ccccc2)c1 | -22% | -5% | -1 | 16µM* | ? | 1%
CNC(=S)N(CCc1ccc(OC)c(OC)c1)C1CC(=O)N(c2ccccc2)C1=O (configuration not stated) | nt | -8% | nt | 26µM* | ? | ?
COc1cccc(CNC(=O)CN2CCCc3nc(C)ncc3C2=O)c1 | 24% | nt | nt | nt | nt | nt
Cn1c(=O)c2[nH]c(NN=Cc3ccc(F)cc3)nc2n(C)c1=O | -10% | 7% | -19 | ? | -12% | 20%
Cc1cc(C)cc(NC(=O)c2c(C)oc3ncnc(N4CCCCC4)c23)c1 | -8% | nt | nt | nt | nt | nt
Cc1cccn2c(CN(C)CCc3cnn(C)c3)c(C(=O)N(C)CCc3ccccc3)nc12 | 0% | nt | nt | nt | nt | nt
COC(CNC(=O)CNC(=O)OCc1ccccc1)c1ccccc1 (configuration not stated) | 16% | nt | nt | nt | nt | nt
O=C([C@@H]1CC=C[C@@H]2CCN(C3CC3)C(=O)[C@@H]21)N1CCOCC1 | nt | nt | nt | -17% | ? | nt
Cc1nc(SCC(=O)Nc2ccc(C)c(Cl)c2)cc(-c2ccccc2)n1 | 0% | nt | nt | ? | 23µM* | nt
CCOc1ccc(N2C(=O)/C(=C/c3cc(OC)c(OC)c(OC)c3)N(CC(=O)OC)C2=S)cc1 | 47% | -27% | -90* | 18µM* | ? | -23%
CCn1nnnc1SCC(=O)Nc1cc(OC)cc(OC)c1 | -1% | -8% | 10 | ? | 16µM* | -4%
O=C(Nc1ccc(Cl)cc1)C1CCC(CNS(=O)(=O)c2ccc(Br)s2)CC1 (configuration not stated) | 8% | nt | nt | ? | ? | nt
O=C(NCc1ccccc1Cl)C1CCC(CNc2nc(=S)[nH]c3ccccc23)CC1 (configuration not stated) | -1% | 0% | 3 | 26µM* | ? | 1%
CC(C)CN(c1ccccc1)S(=O)(=O)c1nnc(NC(=O)C2CCCCC2)s1 | 18% | nt | nt | ? | 5.2µM* | nt
COc1ccc(CNC(=O)c2cc(-c3ccc(OC)c(OC)c3)nc3n[nH]c(-c4ccc(C)cc4)c23)cc1 | -9% | nt | nt | 5.2µM* | 5.8µM* | nt
O=C(Nc1cccc2cccnc12)c1csc(COCCO)n1 | nt | -13% | ? | 13µM* | 23µM* | 0%
CCOC(=O)C1CCCN(C(=O)c2ccc3nc(-c4ccc(OC)c(OC)c4)c(-c4ccc(OC)c(OC)c4)nc3c2)C1 (configuration not stated) | -10% | -17% | -8 | ? | 29µM* | -14%
Cc1cccc2c1-c1sc(C(=O)NCc3ccccc3Cl)cc1CO2 | -24% | nt | nt | 26µM* | 16µM* | nt
COc1cc(CCC(=O)Nc2cccc(S(=O)(=O)N(C)C)c2)cc(OC)c1OC | -1% | 7% | 8 | 26µM* | ? | 8%
NCc1csc(Nc2ccc(C(=O)c3ccccc3)cc2)n1 | 3% | ? | -9 | 1µM* | 0.92µM* | ?
Cc1cc(N2CCC3(CC2)CC(c2ccccc2)C(=O)N(C2CC2)C3)nc(N)n1 (configuration not stated) | 32% | nt | nt | nt | nt | nt
CC1=C(C(=O)OC(C)C)C(c2cccs2)C(C(=O)OC(C)C)=C(C)N1 | 2% | ? | -73* | 12µM* | ? | ?
COc1ccc(-c2cccc(NS(=O)(=O)c3ccc([N+](=O)[O-])cc3)c2)nn1 | -9% | 5% | 10 | ? | ? | 6%
SMILES | 12-LOX inh | HT1080-NT tox | IL1B secr inh | DT40 TDP1 no CPT | TDP1 cell CPT | HT1080 IDH1KD tx
COc1ccc(-c2ccc(C(=O)Nc3cccc(C(F)(F)F)c3)c3occc23)c(C)c1 | ? | -11% | -3 | 21µM* | 23µM* | -27%
CCOC(=O)c1cccnc1N1C[C@H]2OC(=O)N(Cc3ccccn3)[C@H]2C1 | 1% | nt | nt | nt | nt | nt
Oc1ccccc1C=NNC(=S)Nc1ccc(F)cc1 | ? | ? | -95* | 1.5µM* | 0.92µM* | 5.8µM*
Cc1cnc(C)c(-c2cccc3c2OC(CNC(=O)C2(c4ccc(Cl)cc4)CC2)C3)n1 (configuration not stated) | 9% | nt | nt | 21µM* | -14%[9.04 µM] | nt
Cn1cc(-c2csc(C(O)c3ccc(F)cc3)n2)cn1 (configuration not stated) | -12% | 9% | 36 | ? | ? | 0%
Cn1nc(C(C)(C)C)c([N+](=O)[O-])c1C(=O)Nc1ccc(Br)cc1 | 46% | ? | -29 | 23µM* | ? | -26%
Cc1ccccc1C(=O)N1C(C(=O)NCC2CCCO2)COC12CCC(C)CC2 (configuration not stated) | 12% | nt | nt | nt | nt | nt
COc1cc(SC)ccc1C(=O)NC1CCCc2ccccc21 (configuration not stated) | 1% | ? | -16 | ? | ? | ?
CC1=Nc2ccccc2N=C(NC(=O)CSc2nnnn2-c2ccccc2)C1c1ccccc1 (configuration not stated) | 3% | -14% | -13 | 29µM* | ? | 1%[9.24 µM]
O=C(c1ccc(Cl)c([N+](=O)[O-])c1)N(Cc1ccc(Cl)cc1)C1CCS(=O)(=O)C1 (configuration not stated) | -19% | ? | -88* | 23µM* | ? | ?
Cc1ccc(C2=NC3(CCN(C(=O)c4ccco4)CC3)ON2)cc1 | -11% | nt | nt | nt | nt | nt
COC(=O)[C@]1(CC(C)C)N[C@H](c2ccc(-c3cccc(Cl)c3)cc2)[C@@H]2C(=O)N(C)C(=O)[C@@H]21 | ? | ? | ? | 26µM* | 13µM* | -16%
CCNc1nc(NCC)nc(OCCOC(=O)c2ccccc2)n1 | 0% | -2% | 8 | -12% | -14% | 1%
Cc1ccc(NC(=S)Nc2ccc(C(C)C)cc2)cc1S(=O)(=O)N1CCCCCC1 | ? | ? | -89* | 16µM* | 23µM* | 21µM*
COc1ccc(NC(=O)Cn2nc(C(F)(F)F)c3c2CCCC3)c(OC)c1 | -23% | 6% | 28 | ? | -33% | 0%
COc1cccc(Cn2c(=O)c(C)nc3cnc(Oc4cccc(Cl)c4)nc32)c1 | ? | nt | nt | 23µM* | -33% | nt
Cc1cc(=O)[nH]c(N/N=C/c2c(C)oc3ccccc23)n1 | ? | 12% | 0 | ? | 12µM* | 19%
CC(=O)NC(NC(=S)Nc1ccc(N=Nc2ccccc2)cc1)C(Cl)(Cl)Cl (configuration not stated) | -14% | ? | -19 | ? | ? | ?
C/C(=N\NC(=O)c1cccc(Cl)c1)c1cccc(NC(=O)C(C)C)c1 | ? | -6% | -23 | -29% | -15% | -3%
O=C(Cn1c(=O)c2c(ncn2Cc2ccccc2)n(Cc2ccccc2)c1=O)NCc1ccco1 | 3% | nt | nt | nt | nt | nt

Screens as filed in PubChem BioAssay.
